The panel holds about 79,000 compounds, 15% with a hit somewhere; the sample as a whole holds those more often. Cut-off read from the data, not from the text of the source: active = growth inhibition above about 70%; inactive = the rest.
Key:
[1] = NCI Yeast Anticancer Drug Screen. Data for the rad50 strain (AID 155);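 note: 0% = growth of vehicle-only cultures of the same strain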; details: S. cerevisiae rad50 strain growth inhibition; at 50.0 µM; hits give high values
Procedure, shortened: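 Readout: growth inhibition relative to vehicle-treated cultures. Compound exposure was carried out in a genetically defined yeast strain deficient in DNA damage repair.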

[2] = NCI Yeast Anticancer Drug Screen. Data for the mec2-1 strain (AID 157); details: S. cerevisiae mec2-1 strain, at 50.0 µM, hits give high values
Procedure, shortened: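 Compounds were applied to mec2-1 yeast cells. Their growth was then compared with that of vehicle-treated cultures to give growth inhibition.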

[3] = NCI Yeast Anticancer Drug Screen. Data for the sgs1 mgt1 strain (AID 161);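 note: 0% = growth of cultures given vehicle only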; details: S. cerevisiae sgs1 mgt1 strain, at 50.0 µM, hits give high values
Procedure, shortened: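 This yeast growth screen uses a strain with defined DNA-repair lesions; compound-treated growth is compared with vehicle-treated growth.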

[4] = NCI Yeast Anticancer Drug Screen. Data for the cln2 rad14 strain (AID 165);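 note: 0% = growth equal to vehicle treated cultures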; details: S. cerevisiae cln2 rad14 strain, at 50.0 µM, hits give high values
Procedure, shortened: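 Strain: cln2 rad14 yeast, altered in cell cycle control and DNA damage repair. Read-out: growth inhibition vs vehicle.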

[5] = NCI Yeast Anticancer Drug Screen. Data for the bub3 strain (AID 167); details: S. cerevisiae bub3 mutant strain, at 50.0 µM, hits give high values
Procedure, shortened: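 Readout: yeast growth inhibition, expressed relative to vehicle-only wells. The test organism is a mutant strain from a panel with lesions in DNA repair or checkpoint genes.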

[6] = NCI Yeast Anticancer Drug Screen. Data for the mlh1 rad18 strain (AID 175); details: S. cerevisiae mlh1 rad18 strain growth inhibition; at 50.0 µM; hits give high values
Procedure, shortened: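 A repair-deficient yeast strain is exposed to test compound, and growth is scored relative to vehicle-treated controls.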

Measured: growth inhibition

COc1ccc(C)cc1NC(=S)NC(=O)c1cccc([N+](=O)[O-])c1
inactive: [1] 2.25% | [2] 4.85% | [3] 4.45% | [4] -2.5% | [5] 20.2% | [6] 0.3%

CC1(C)CC(C)(O)N(CCc2ccccc2)C(=S)N1 (configuration not stated)
inactive: [1] -6.55% | [2] 2.7% | [3] 8.8% | [4] -17.1% | [5] 5.15% | [6] 2.45%

CCCCCCCCCCCCCCNCCCCCCCCCCCCCC
inactive: [1] 21% | [2] -9% | [3] 23.8% | [4] 32.2% | [5] 17.1% | [6] 17.4%

Cc1ccc2nc(C)ccc2c1
inactive: [1] -38.2% | [2] -23.2% | [3] -2.7% | [4] -16.1% | [5] -0.2% | [6] -3.4%

O=NN(Cc1ccccc1)c1ccc(OCc2ccccc2)c(NC(=O)CCC2OCCO2)c1
inactive: [1] 6.95% | [2] 4.25% | [3] 30.4% | [4] 7.05% | [6] 9.5%

O=[N+]([O-])c1cc(Cl)ccc1Sc1ccccc1
inactive: [1] 39.6% | [2] 8.25% | [3] 34.3% | [4] 21.9% | [6] 27.3%

CC1(C)C2CCC1(C)C(NC(=O)COCCOCC(N)=O)C2 (configuration not stated)
inactive: [1] -45% | [2] -53.1% | [3] -52.6% | [4] -2.55% | [6] -67.3%

CC1(C)CN(CCO)C(C)(C)CN1CCO
inactive: [1] 13.4% | [2] 7.35% | [3] 7.2% | [4] 12.4% | [5] -27.7% | [6] -10.1%

CN1CCN(CC2C3CCC(C3)C2O)CC1 (configuration not stated)
inactive: [1] -9% | [2] -18.4% | [3] -16.1% | [4] 4.4% | [6] -0.6%

CCOC(=O)c1ccc(NC(=O)Oc2ccc(SC)cc2)cc1
inactive: [1] 8.2% | [2] -5.25% | [3] 0.4% | [4] 8.95% | [6] 6.9%

COC(=O)Nc1nc2ccc(-n3c(C)nc4ccccc4c3=O)cc2[nH]1
inactive: [1] 10.8% | [2] -0.45% | [3] 6.35% | [4] 8.5% | [5] 4.95% | [6] 15.8%

C=CCCNC(=S)S
inactive: [1] -1.15% | [2] 11.7% | [3] 6.1% | [4] -2.9% | [6] -3.4%

C[n+]1ccccc1/C=C/c1ccc2c(c1)OCO2
inactive: [1] 18.3% | [2] 5.9% | [3] 22.5% | [4] -0.45% | [6] 6.6%

C[C@]12CC=CC(=O)[C@@]1(C)CCC(=O)C2
inactive: [1] 3.45% | [2] 0.95% | [3] -9.05% | [4] -25.4% | [6] 8.1%

O=C(O)/C=C\C(=O)Nc1ccc(C(=O)NCC(=O)O)cc1
inactive: [1] -22.9% | [2] -4.8% | [3] -0.85% | [4] -20.8% | [6] -7.05%

COc1ccc(/C=N/N2CN(C(C)C(=O)O)C(O)(CCl)N=C2N)cc1OC (configuration not stated)
inactive: [1] 0.95% | [2] -8.95% | [3] -3% | [4] -27.4% | [6] -1.5%

OC1COC(C2CCCO2)OC1 (configuration not stated)
inactive: [1] 10.4% | [2] -6.2% | [3] -2.35% | [4] 1.35% | [6] 11.8%

O=C1CCC23CC(C=CC=C12)n1c(=O)n(-c2ccccc2)c(=O)n13 (configuration not stated)
inactive: [1] 13.2% | [2] -1.55% | [3] 4.1% | [4] 21.1% | [6] 16.7%

CCOC(=O)c1sc(SC)nc1NC(=O)c1ccc(OC)cc1
inactive: [1] 24.6% | [2] 21.7% | [3] -31.6% | [4] 17.2% | [6] 19.1%

O=CCS
inactive: [1] -0.2% | [2] 4.85% | [3] -5.6% | [4] -38% | [6] 7.15%

Nc1ccc(N=Nc2ccc(OCCN(CCO)CCO)cc2)c(N)n1
inactive: [1] 23.8% | [2] -22.8% | [3] 8.8% | [4] 4.95% | [6] 15.7%

CC(=O)OCC1OC(n2cc(F)c(=O)[nH]c2=O)C(OC(C)=O)C1OC(C)=O (configuration not stated)
inactive: [1] 28.9% | [2] 3.2% | [3] -13.1% | [4] 43.2% | [6] -26.4%

CCN(CC)CCn1c2c3ccccc3ccc2c2oc(=O)c3ccccc3c21
inactive: [1] -13.8% | [2] 6.6% | [3] -14.1% | [4] 19.4% | [6] 7.8%

COc1ccc(C2=Nc3cccc4c3N(CCC4)C2c2ccc(OC)cc2)cc1 (configuration not stated)
inactive: [1] 0.45% | [2] 2.45% | [3] 3% | [4] 7.6% | [6] 4.8%

Cc1ccc(NC(=O)NCc2ccncc2)cc1NC(=O)NCc1ccncc1
inactive: [1] 13% | [2] 15% | [3] 20.8% | [4] 20.2% | [6] 24.8%

Nc1ccc(C(=O)Oc2ccc(OC(=O)c3ccccc3)cc2)cc1
inactive: [1] 9.7% | [2] 20.1% | [3] 18.9% | [4] -6.8% | [6] 13.9%

CCOC(=O)C/C(C)=C1/N=C(c2ccccc2)OC1=O
inactive: [1] 28.9% | [2] 7.85% | [3] 23.2% | [4] 14.8% | [6] 30.8%

CCOc1cc2c(cc1OC)c[n+](C)c1c3cc(OC)c(OC)cc3ccc21
inactive: [1] 22.5% | [2] 10.9% | [3] 15% | [4] -2.1% | [6] 14.6%

O=COCc1ccc2c(c1)OCO2
inactive: [1] 35.3% | [2] 36.9% | [3] 22.9% | [4] 15.2% | [5] 10.1% | [6] 27.8%

COC1OC2COC(c3ccccc3)OC2C(N=[N+]=[N-])C1O (configuration not stated)
inactive: [1] -0.1% | [2] 4% | [3] -4.9% | [4] -31.2% | [6] 2.2%

O=C(Cc1nc2sc3c(c2c(=O)[nH]1)CCCC3)Nc1ccccc1
inactive: [1] -3.1% | [2] -12.3% | [3] 0.05% | [4] 5.9% | [6] -17.6%

CCC(=O)OCC(OC(=O)CC)c1ccccc1 (configuration not stated)
inactive: [1] 3.75% | [2] -22.6% | [3] -16.1% | [4] 2.05% | [6] 8.2%

O=C(NNC(=O)c1ccccc1Br)c1ccccc1
inactive: [1] -17.6% | [2] -45% | [3] -5.4% | [4] 3.45% | [6] -23.6%

CCCCCC(O)(CCCC)CCCC
inactive: [1] -0.45% | [2] -5.6% | [3] -14.3% | [4] -12.6% | [6] -1.15%

CC1(C)C=C(N2CCCCC2)C(=O)c2ccccc21
inactive: [1] -9.6% | [2] -2.25% | [3] -12.2% | [4] -16.4% | [6] 5.15%

CCOC(=O)C(Cc1ccc([N+](=O)[O-])cc1)NC(=O)CC1c2ccccc2-c2ccccc21 (configuration not stated)
inactive: [1] -10.1% | [2] 1.05% | [3] 3.4% | [4] -35% | [6] -8.95%

O=c1[nH]nc(-c2ccc(Cl)cc2)[nH]1
inactive: [1] 9.35% | [2] -4.25% | [3] -3.85% | [4] -30.1% | [6] -3.9%

N#CC(C(=O)CCC(=O)Nc1ccc(Cl)c(Cl)c1)c1ccc(Cl)cc1 (configuration not stated)
inactive: [1] -12.9% | [2] -29.9% | [3] 18.1% | [4] 15.4% | [6] -2.2%

O=C(O)c1c(Cl)c(Cl)c(Cl)c(Cl)c1C(=O)Nc1ccccc1F
inactive: [1] -3.8% | [2] -19.2% | [3] 14.3% | [4] -118% | [6] 0.6%

O=C(O)c1cc(C(=O)O)cc(S(=O)(=O)NCCO)c1
inactive: [1] 3.05% | [2] -10.5% | [3] 2.1% | [4] -30.2% | [6] 5.1%

CCCCNC(=O)c1cc(S(=O)(=O)n2cc[nH]c2=O)c(SC)cc1Cl
inactive: [1] 4.1% | [2] 2.7% | [3] 15.8% | [4] -2.75% | [6] 31.2%

Source: PubChem BioAssay (NCI)
